Screens deposited in PubChem BioAssay by National Center for Advancing Translational Sciences (NCATS).
DT40 TDP1 CPT: qHTS for Inhibitors of human tyrosyl-DNA phosphodiesterase 1 (TDP1): qHTS in cells in presence of CPT. chicken DT40 Tdp1-/-;hTDP1 cells + 20 nM CPT, ATP luminescence, 48 h. 420,000 tested, 12% active. Potency, µM (series often up to 46.2 µM), inactives show at the top dose activity change, negative = growth inhibition, most hits filed as inhibitors. AID 686979, 2013; note: potency is the fitted concentration of half-maximal effect; nearly all actives have a fitted effect of over 55% in size
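Chicken DT40 Tdp1-/- cells complemented with human TDP1, 400 cells/well, exposed to compounds plus 20 nM camptothecin for at least 48 h at 37 C; viability read as ATP content by CellTiter-Glo luminescence.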
HT1080 IDH1KD tx: qHTS for induction of synthetic lethality in tumor cells producing 2HG: qHTS for the HT-1080-IDH1KD cell line; Potency, µM (highest dose often 46.1 µM), inactives show at the highest dose activity, negative = toxicity, most hits filed as cytotoxic; HT-1080 IDH1 knockdown viability, ATP luminescence, 48 h; 360,000 tested, 2% active;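 note: potency is the fitted concentration of half-maximal effect; 0% = DMSO wells and -100% = cell-free medium wells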
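% activity derives from luminescence (CellTiter-Glo), normalised to DMSO and no-cell wells. HT-1080-IDH1KD cells, 750/well, had 48 h compound exposure at 37 °C.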
HT1080-NT tox: qHTS for induction of synthetic lethality in tumor cells producing 2HG: qHTS for the HT-1080-NT fibrosarcoma cell line | HT-1080-NT fibrosarcoma viability, CellTiter-Glo ATP luminescence, 48 h | Potency, µM (top dose mostly 46.1 µM), without a hit: top-dose activity, negative = less viability, actives largely listed as cytotoxic | 360,000 tested, 1.6% active | AID 686970, 2013;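 note: NT is the 2HG producing partner of a matched IDH1 knockdown line; potency is the fitted concentration of half-maximal effect; 0% = DMSO-treated cells and -100% = media-only wells without cells; nearly all actives have a fitted effect of over 55% in size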
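Read-out is CellTiter-Glo luminescence after 10 minutes at room temperature, following 48 hours' compound treatment of HT-1080-NT cells (750 cells/well, RPMI, 5% FBS, 37 degrees C).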
DT40 TDP1 no CPT: qHTS for Inhibitors of human tyrosyl-DNA phosphodiesterase 1 (TDP1): qHTS in cells in absence of CPT; Potency, µM (titrated, usually from 46.2 µM), without a hit: top-dose activity change, negative = growth inhibition, usual class: inhibitors; 420,000 tested, 15% active; DT40 Tdp1-/- hTDP1 cells, no CPT, ATP luminescence, 48 h; note: potency is the fitted concentration of half-maximal effect; nearly all actives have a fitted effect of over 55% in size
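Growth kinetics read by CellTiter-Glo luminescence after ≥48 hr at 37 °C. Cells: DT40 Tdp1-/- stably carrying human TDP1, 400 per well, compound exposure in the absence of CPT (DMSO vehicle).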
IL-1B inflam inh: qHTS for Inhibitors of Inflammasome Signaling: IL-1-beta AlphaLISA Primary Screen | 360,000 tested, 4.7% active | activity change, % at 57.5 µM | AID 743279, 2014 | THP-1 LPS/ATP IL-1B secretion, AlphaLISA, 16 h; active compounds read low; in the data active = activity change below about -50%; inconclusive = mostly about -30% to -49%
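THP-1 cells pretreated 1 hr with compounds (up to 57.5 uM final), then stimulated with LPS (250 ng/mL final) plus ATP (1.25 mM final); secreted IL-1B measured by AlphaLISA after 16 hr, decreased signal indicating inhibition.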
uPA surface inh: qHTS for Inhibitors of Cell Surface uPA Generation | Potency, µM (highest dose often 38.3 µM), for the others: top-dose activity change, negative = inhibition, usual class: inhibitors | 330,000 tested, 0.31% active | cell surface uPA generation assay, qHTS; active = well fitted inhibition curve with a large enough effect; inconclusive = small, poorly fitted or top-dose-only effect; inactive = no such curve, though single readings can be large or run the other way; tested in mouse RAW 264.7 cells; note: potency is the fitted concentration of half-maximal effect; nearly all actives have a fitted effect of over 55% in size
* = called active by the depositor; ? = inconclusive; · = no result given. Compounds with a hit are over-represented: about 19% of the library has one in this group of screens. Unless noted, calls come from the whole dose curve; as a rule, active = well fitted curve in the direction sought with a large enough effect; inconclusive = small, poorly fitted or top-dose-only effect, or another doubt; inactive = no such curve, though single readings can be large; an effect the other way counts as inactive or inconclusive. Unless noted, % is set by controls: 0 for no effect and ±100 for the full control effect.

SMILES	DT40 TDP1 CPT	HT1080 IDH1KD tx	HT1080-NT tox	DT40 TDP1 no CPT	IL-1B inflam inh	uPA surface inh
COc1ccc(C(=O)NC(=S)N2C[C@H]3C[C@H](C2)c2cccc(=O)n2C3)cc1	18.5%	5.1%	4.7%	2.9%	-0.6	2.1%
CCN(CC)CCO[C@H]1CC[C@@]2(C)C(=CC[C@@H]3[C@H]2CC[C@]2(C)C(=O)CC[C@H]32)C1	2.37µM*	·	·	2.37µM*	·	·
O=C1NC(=O)N(Cc2ccco2)C(=O)/C1=C/C=C/c1ccco1	7.31µM*	20.6µM*	23.1µM*	9.2µM*	-100.2*	-14.0%
CCN1CCN(c2cc(N3CCCC3)c([N+](=O)[O-])cc2F)CC1	?	7.5%	-5.3%	29.1µM*	-6.6	2.8%
COc1ccccc1N1CCN(C(=O)CCCn2c(=S)[nH]c3ccccc3c2=O)CC1	8.2µM*	0.4%	5.8%	5.17µM*	-6.7	·
COc1ccc(O)c(CN2CCCC(C(=O)c3ccccc3SC)C2)c1 (stereo not given)	?	?	-25.2%	14.6µM*	-22.6	·
O=C(Nc1ccc(F)cc1)OC1CN2CCC1CC2 (stereo not given)	-8.1%	13.9%	17.1%	-15.8%	-4.9	-0.8%
CCOc1ccc(CN2CCCC(C(=O)c3ccccc3OC)C2)cc1 (stereo not given)	?	-25.8%	-24.6%	?	-58.2*	-1.4%
Cc1cc(NC(=O)COC(=O)c2c(C)nn(Cc3ccccc3)c2C)no1	?	-1.6%	-2.0%	-18.3%	-0.7	-18.2%
O=C1CCCN1CC#CCN1CCCC1	-8.7%	3.7%	-2.6%	0.3%	-24.7	8.6%
COc1cc2c(c(OC)c1OC)-c1ccc(O)c(=O)cc1C(NC(C)=O)CC2 (stereo not given)	0.0259µM*	0.0411µM*	0.0052µM*	0.0651µM*	65.9	-3.7%
COc1ccccc1CN1CCCC(C(=O)c2ccccc2SC)C1 (stereo not given)	13µM*	?	?	20.6µM*	-26.6	4.5%
CC1=CC(C)CC(C)OC(=O)CC(c2ccc(O)cc2)NC(=O)C(Cc2c(Br)[nH]c3ccccc23)N(C)C(=O)C(C)NC(=O)C(C)C1 (stereo not given)	0.0259µM*	0.0517µM*	1.3µM*	0.0146µM*	-4.2	-10.7%
CCn1ccnc1CN1CCCC(C(=O)c2cccc(C(F)(F)F)c2)C1 (stereo not given)	?	-0.1%	-3.8%	25.9µM*	-28.1	-0.3%
C[C@]12CCC(OC(=O)CCC(=O)O)CC1=CCC1C2CC[C@]2(C)C(=O)CCC12 (stereo not given in full)	2.7%	2.5%	5.7%	-22.1%	-8.4	-1.0%
CC(C)c1ccc(OCC(=O)N2CCN(CCc3ccccn3)CC2)cc1	-28.4%	·	·	?	·	·
COc1ccc(CCNc2oc(-c3ccc(OC)c(OC)c3)nc2P(=O)(OC)OC)cc1OC	-29.5%	8.9%	9.3%	?	-0.8	-13.4%
Cc1csc(=N)n1Cc1ccccc1	-3.9%	7.1%	2.7%	1.5%	-0.8	-1.6%
CN1CCc2cc3c(cc2C1C1OC(=O)c2c1ccc1c2OCO1)OCO3 (stereo not given)	2.9%	·	·	-4.6%	·	·
Cn1cc(/C=C2\C(=O)NC(=O)N(c3ccccc3)C2=O)c2ccccc21	-27.6%	3.2%	-3.5%	-11.0%	50.4	-7.0%
